The subject of one assay is T1, DLK.
T1 construct: gene MAP3K12

In the next assay the test system is T2, DMPK2.
T2 construct: gene CDC42BPG

The subject of another assay is T3, DRAK1.
T3 construct: gene STK17A

SMILES strings stand for the structures.
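Note: kd values determined as follow-up on hits from a single-replicate KINOMEscan panel screen.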

Usually Kd stands for the constant that tells how readily two partners part at equilibrium. Read a high Kd as weaker binding. The compound `Cc1cccc(-c2nc(Nc3ccc4[nH]ncc4c3)c3ccccc3n2)n1` [GW857175] had a Kd with CSNK2A1 of 0.1 µM.
Compound `Cc1ccccc1-n1cnc2c(N)ncnc21` [SKF-97510] came in with a Kd in the assay on DAPK1 greater than 10 µM.
In turn, `Cc1cc(N2Cc3ccccc3C2)nc(Nc2ccc(S(=O)(=O)N3CCOCC3)cc2)n1.Cl` [GSK1669917] displayed a Kd in the assay on DAPK3 greater than 10 µM.
In the case of `CC(=O)Nc1nc2cnc(Nc3cc(NC(=O)c4cccc(CCC#N)c4)ccc3C)nc2s1`, the Kd in the assay with DDR2 is greater than 10 µM.
On the same count and under the same terms, in the case of `Cc1ccc(NC(=O)Nc2cc(C(C)(C)C)nn2-c2ccccc2)cc1` [GSK1014915] it was 0.41 µM.
As to `Cc1cc(-c2ccc3c(c2)CC[C@@H](N[C@@H](C)c2ccccc2)C3)cnc1N.Cl` [GW412617], in the assay on DLK, binding was characterised by a dissociation constant (Kd) of 0.28 µM.
The compound `COc1ccc(CNC(=O)NC2CCN(c3ccnc(Nc4cc(OC)c(OC)c(OC)c4)n3)C2)cc1` (centres unmarked) [GSK1379748] gave a Kd in the assay with DLK of 5.1 µM.
`COc1ccc2nc(-c3cccc(C)n3)nc(Nc3ccncc3)c2c1` [GSK204919] returned a Kd in the assay on DMPK2 of 0.51 µM.
`Cc1cccc(-c2nc(C)cc(Nc3ccncc3)n2)n1` [GSK257997] registered a Kd with DMPK2 of 0.56 µM.
In the assay with DMPK, `Nc1nc(-c2nccs2)c(-c2ccnc3ccccc23)s1` [GW693542] registered a dissociation constant Kd greater than 10 µM.
`C[C@@H]1CCCCN1c1cc(-c2ccc3c(N)n[nH]c3c2)nc(N)n1` [GSK2258759] gave a Kd with DRAK1 of 0.088 µM.
